# In paper PMC7862700, “An all-to-all approach to the identification of sequence-specific readers for epigenetic DNA modifications on cytosine”:
# Columns and labels:
# Test in all cases: DAPPL (digital affinity profiling via proximity ligation, sequencing); 10 mM Tris-HCl pH 7.5, 50 mM NaCl, 1 mM DTT, 4% glycerol, room temperature, 30 min; GST-TFs on glutathione beads, 16-mer random dsDNA library, 0.1% formaldehyde crosslink after washing; high values mean tight binding
# FLI1 = target: T1, FLI1 (Homo sapiens, UniProt Q01543 1-452); conditions: protein: recombinant; tags: N-terminal GST; dsDNA, one strand shown
# T1 sequence: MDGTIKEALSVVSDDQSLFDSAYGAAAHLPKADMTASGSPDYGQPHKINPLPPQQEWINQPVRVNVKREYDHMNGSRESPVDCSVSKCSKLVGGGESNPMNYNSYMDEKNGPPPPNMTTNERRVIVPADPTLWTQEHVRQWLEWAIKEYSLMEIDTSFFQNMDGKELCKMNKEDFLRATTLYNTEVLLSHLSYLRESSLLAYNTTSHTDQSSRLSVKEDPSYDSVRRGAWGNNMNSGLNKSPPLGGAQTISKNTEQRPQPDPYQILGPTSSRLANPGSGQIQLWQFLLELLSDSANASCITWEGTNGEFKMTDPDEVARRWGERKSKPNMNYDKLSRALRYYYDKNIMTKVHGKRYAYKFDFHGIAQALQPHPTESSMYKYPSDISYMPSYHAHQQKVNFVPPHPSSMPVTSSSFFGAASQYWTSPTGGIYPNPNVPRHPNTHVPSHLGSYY
# Summary of the method: (§1)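 A tag-only sample was pooled with DNA-barcoded human transcription factors that had been expressed in yeast as GST fusions and captured on glutathione beads. The pools were incubated for 30 min at room temperature with 200 nmole of a random double-stranded 16-mer DNA library in Tris/NaCl/DTT/glycerol buffer, then washed, crosslinked with 0.1% formaldehyde, proximity-ligated (BsaI/T4 ligase, 1 h, 37 °C), PCR-amplified and sequenced on an Illumina NextSeq500. Binding signal is each hexamer's read frequency for a factor divided by its frequency for the tag-only sample.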
# ELK1 = target: T2, ELK1 (Homo sapiens, UniProt P19419 1-428); conditions: protein: recombinant; tags: N-terminal GST; dsDNA, one strand shown
# T2 sequence: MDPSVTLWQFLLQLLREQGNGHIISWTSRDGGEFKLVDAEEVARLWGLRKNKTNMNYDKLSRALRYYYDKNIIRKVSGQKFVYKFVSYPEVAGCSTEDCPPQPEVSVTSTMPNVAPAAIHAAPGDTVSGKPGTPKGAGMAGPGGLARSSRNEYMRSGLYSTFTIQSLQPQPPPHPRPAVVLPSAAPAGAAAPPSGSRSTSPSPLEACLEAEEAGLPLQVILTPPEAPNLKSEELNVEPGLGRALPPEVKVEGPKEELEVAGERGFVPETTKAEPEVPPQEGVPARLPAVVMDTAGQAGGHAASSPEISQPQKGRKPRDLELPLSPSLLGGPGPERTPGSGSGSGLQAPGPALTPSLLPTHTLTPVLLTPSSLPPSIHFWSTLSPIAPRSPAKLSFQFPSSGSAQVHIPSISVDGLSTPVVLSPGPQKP
# Summary of the method: as §1
# GABPA = target: T3, GABPA (Homo sapiens, UniProt Q06546 1-454); conditions: protein: recombinant; tags: N-terminal GST; dsDNA, one strand shown
# T3 sequence: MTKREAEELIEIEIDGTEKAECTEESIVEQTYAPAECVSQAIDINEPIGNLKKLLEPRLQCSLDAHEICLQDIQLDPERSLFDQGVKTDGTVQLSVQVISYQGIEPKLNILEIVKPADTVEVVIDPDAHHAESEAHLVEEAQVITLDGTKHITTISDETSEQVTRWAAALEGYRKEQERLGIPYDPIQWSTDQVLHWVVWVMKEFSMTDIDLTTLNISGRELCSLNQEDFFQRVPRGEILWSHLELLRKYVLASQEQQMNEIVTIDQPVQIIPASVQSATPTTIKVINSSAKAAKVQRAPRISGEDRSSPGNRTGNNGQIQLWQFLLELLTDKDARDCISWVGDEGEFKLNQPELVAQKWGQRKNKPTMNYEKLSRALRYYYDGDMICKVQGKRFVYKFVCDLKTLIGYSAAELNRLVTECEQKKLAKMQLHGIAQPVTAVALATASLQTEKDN
# Summary of the method: as §1
# ERG = target: T4, ERG (Homo sapiens, UniProt P11308 1-479); conditions: protein: recombinant; tags: N-terminal GST; dsDNA, one strand shown
# T4 sequence: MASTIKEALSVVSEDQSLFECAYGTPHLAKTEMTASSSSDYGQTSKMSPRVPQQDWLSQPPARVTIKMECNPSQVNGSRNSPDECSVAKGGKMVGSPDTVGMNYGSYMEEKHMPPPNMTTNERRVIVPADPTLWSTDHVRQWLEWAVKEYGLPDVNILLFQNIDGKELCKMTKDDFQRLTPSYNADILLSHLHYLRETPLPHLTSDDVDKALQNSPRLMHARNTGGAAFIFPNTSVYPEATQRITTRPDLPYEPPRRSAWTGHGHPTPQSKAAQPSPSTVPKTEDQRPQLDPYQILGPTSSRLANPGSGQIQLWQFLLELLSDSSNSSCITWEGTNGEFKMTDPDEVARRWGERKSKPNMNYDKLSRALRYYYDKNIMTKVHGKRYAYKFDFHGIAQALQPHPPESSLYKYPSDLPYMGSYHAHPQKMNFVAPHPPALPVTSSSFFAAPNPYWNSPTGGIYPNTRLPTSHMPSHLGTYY
# Summary of the method: as §1
# ELF1 = ELF1 (Homo sapiens, UniProt P32519 1-619); conditions: protein: recombinant; tags: N-terminal GST; dsDNA, one strand shown
# Chain of ELF1 (P32519 whole entry): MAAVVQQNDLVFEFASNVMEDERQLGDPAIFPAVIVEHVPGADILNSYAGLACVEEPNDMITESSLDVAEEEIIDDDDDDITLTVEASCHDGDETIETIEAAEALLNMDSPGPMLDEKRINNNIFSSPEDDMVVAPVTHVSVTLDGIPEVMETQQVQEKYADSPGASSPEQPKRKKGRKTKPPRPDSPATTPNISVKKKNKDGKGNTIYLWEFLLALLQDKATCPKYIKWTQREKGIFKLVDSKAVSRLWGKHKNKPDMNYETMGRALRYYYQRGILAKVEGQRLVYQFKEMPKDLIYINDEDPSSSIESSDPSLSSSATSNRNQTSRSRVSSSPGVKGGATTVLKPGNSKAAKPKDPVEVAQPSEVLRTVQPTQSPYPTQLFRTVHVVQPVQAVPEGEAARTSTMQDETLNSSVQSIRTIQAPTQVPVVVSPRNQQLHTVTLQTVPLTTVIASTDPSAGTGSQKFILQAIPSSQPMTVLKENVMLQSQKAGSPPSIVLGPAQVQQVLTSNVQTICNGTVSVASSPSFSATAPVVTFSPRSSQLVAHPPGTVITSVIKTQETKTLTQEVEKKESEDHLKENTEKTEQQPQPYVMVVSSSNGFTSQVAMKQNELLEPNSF
# Summary of the method: as §1
# EHF = target: T5, EHF (Homo sapiens, UniProt Q9NZC4 1-300); conditions: protein: recombinant; tags: N-terminal GST; dsDNA, one strand shown
# T5 sequence: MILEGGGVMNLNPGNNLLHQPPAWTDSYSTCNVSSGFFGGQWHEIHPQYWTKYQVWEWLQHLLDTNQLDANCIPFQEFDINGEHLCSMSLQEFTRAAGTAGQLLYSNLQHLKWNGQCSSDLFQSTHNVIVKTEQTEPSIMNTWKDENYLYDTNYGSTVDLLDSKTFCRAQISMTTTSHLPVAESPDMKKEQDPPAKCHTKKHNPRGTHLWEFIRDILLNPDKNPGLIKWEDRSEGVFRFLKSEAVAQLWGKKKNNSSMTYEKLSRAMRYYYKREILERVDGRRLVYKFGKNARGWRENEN
# Summary of the method: as §1
# SPI1 = SPI1 (Homo sapiens, UniProt P17947 1-270); conditions: protein: recombinant; tags: N-terminal GST; dsDNA, one strand shown
# Summary of the method: as §1
# SPIB = SPIB (Homo sapiens, UniProt Q01892 1-262); conditions: protein: recombinant; tags: N-terminal GST; dsDNA, one strand shown
# Chain of SPIB (Q01892 whole entry): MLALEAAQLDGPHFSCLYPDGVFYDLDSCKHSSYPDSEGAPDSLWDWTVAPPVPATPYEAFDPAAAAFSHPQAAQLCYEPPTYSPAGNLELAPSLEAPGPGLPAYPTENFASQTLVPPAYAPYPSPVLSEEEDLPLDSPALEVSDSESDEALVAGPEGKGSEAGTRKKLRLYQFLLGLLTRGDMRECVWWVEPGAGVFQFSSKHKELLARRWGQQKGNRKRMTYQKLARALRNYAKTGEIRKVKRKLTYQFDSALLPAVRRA
# Summary of the method: as §1
# ELK3 = target: T6, ELK3 (Homo sapiens, UniProt P41970 1-407); conditions: protein: recombinant; tags: N-terminal GST; dsDNA, one strand shown
# T6 sequence: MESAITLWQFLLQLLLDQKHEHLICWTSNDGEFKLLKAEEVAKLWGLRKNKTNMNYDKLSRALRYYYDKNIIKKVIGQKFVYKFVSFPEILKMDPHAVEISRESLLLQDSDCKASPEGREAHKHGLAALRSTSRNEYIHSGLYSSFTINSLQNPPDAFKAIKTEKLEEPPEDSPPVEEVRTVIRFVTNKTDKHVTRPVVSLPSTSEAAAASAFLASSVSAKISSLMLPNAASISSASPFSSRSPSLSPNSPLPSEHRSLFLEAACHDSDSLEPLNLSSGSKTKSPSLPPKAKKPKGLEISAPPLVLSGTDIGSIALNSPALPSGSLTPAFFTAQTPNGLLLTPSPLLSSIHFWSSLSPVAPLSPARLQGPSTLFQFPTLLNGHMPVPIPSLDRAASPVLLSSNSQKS
# Summary of the method: as §1
# FEV = target: T7, FEV (Homo sapiens, UniProt Q99581 1-238); conditions: protein: recombinant; tags: N-terminal GST; dsDNA, one strand shown
# T7 sequence: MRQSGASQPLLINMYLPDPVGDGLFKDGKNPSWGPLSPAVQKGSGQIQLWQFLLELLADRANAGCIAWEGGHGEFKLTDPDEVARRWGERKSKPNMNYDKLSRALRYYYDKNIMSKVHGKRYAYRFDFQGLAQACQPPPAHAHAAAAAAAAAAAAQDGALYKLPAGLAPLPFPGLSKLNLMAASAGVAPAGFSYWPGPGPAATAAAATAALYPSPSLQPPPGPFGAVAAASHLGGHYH
# Summary of the method: as §1
# ETV5 = ETV5 (Homo sapiens, UniProt P41161 1-510); conditions: protein: recombinant; tags: N-terminal GST; dsDNA, one strand shown
# Chain of ETV5 (P41161 whole entry): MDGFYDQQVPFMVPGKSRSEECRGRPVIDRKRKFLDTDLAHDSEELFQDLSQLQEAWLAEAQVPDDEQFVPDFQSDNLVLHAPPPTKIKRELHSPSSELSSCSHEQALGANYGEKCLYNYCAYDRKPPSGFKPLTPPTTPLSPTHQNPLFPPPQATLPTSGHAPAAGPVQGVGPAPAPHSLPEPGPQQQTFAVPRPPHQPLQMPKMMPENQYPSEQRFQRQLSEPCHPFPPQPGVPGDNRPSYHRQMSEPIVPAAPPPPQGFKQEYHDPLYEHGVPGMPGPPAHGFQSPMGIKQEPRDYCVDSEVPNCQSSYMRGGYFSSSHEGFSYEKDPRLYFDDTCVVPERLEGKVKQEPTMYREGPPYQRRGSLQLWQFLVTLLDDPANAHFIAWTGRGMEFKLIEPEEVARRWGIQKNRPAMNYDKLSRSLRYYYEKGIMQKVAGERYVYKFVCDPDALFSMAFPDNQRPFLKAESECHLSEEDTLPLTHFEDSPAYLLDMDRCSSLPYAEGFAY
# Summary of the method: as §1
# HSF1 = HSF1 (Homo sapiens, UniProt Q00613 1-529); conditions: protein: recombinant; tags: N-terminal GST; chain copies: 3; dsDNA, one strand shown
# Chain of HSF1 (Q00613 whole entry): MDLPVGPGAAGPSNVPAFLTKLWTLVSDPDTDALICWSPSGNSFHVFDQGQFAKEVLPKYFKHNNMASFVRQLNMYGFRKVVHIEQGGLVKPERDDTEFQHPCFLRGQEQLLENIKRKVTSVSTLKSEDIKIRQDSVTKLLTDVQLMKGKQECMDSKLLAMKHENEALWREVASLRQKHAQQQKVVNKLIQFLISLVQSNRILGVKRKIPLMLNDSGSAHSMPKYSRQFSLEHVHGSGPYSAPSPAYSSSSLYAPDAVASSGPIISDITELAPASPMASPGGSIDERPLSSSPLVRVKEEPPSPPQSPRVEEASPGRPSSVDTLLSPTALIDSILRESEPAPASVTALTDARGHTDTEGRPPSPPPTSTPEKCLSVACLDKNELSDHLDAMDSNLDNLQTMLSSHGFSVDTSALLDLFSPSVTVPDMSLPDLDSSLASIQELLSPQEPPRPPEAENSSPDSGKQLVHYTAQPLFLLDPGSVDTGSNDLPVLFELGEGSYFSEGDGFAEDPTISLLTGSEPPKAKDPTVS
# Summary of the method: as §1
# SPIC = target: T8, SPIC (Homo sapiens, UniProt Q8N5J4 1-248); conditions: protein: recombinant; tags: N-terminal GST; dsDNA, one strand shown
# T8 sequence: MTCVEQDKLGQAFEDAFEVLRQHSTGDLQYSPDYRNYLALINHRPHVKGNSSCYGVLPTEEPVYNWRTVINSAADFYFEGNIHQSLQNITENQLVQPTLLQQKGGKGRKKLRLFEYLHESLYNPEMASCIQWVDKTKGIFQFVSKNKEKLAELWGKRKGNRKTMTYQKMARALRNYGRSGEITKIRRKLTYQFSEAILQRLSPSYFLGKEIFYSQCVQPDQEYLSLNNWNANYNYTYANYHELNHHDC
# Summary of the method: as §1
# ELF4 = ELF4 (Homo sapiens, UniProt Q99607 1-663); conditions: protein: recombinant; tags: N-terminal GST; dsDNA, one strand shown
# Chain of ELF4 (Q99607 whole entry): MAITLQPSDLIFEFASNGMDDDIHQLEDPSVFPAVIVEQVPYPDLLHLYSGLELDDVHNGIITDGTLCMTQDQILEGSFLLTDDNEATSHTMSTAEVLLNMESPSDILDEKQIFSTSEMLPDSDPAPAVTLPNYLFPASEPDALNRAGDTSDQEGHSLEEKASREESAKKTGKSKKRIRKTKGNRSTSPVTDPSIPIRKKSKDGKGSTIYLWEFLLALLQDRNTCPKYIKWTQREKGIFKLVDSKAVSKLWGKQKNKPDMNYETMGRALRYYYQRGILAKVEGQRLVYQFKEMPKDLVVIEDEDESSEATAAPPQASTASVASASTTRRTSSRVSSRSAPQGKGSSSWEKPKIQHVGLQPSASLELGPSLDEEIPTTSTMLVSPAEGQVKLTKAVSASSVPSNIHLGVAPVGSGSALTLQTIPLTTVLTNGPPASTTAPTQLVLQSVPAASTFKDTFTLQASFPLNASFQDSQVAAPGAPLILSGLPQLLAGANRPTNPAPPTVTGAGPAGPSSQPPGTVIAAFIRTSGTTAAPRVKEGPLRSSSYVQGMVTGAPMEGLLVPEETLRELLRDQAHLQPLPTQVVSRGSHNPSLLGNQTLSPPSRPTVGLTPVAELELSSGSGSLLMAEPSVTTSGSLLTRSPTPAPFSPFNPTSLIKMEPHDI
# Summary of the method: as §1
# ELK4 = target: T9, ELK4 (Homo sapiens, UniProt P28324-2 1-405); conditions: protein: recombinant; tags: N-terminal GST; dsDNA, one strand shown
# T9 sequence: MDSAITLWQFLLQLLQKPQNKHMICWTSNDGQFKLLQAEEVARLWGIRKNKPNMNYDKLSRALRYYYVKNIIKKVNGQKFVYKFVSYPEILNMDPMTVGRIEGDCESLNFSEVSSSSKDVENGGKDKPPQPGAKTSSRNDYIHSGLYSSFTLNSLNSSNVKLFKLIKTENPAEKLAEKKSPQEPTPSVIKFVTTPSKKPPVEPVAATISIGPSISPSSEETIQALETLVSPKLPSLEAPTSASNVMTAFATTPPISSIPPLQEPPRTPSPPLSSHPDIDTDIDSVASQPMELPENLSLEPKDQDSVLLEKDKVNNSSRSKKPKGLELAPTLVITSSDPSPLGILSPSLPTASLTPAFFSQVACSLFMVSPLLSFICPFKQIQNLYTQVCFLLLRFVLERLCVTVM
# Summary of the method: as §1
# ETV2 = target: T10, ETV2 (Homo sapiens, UniProt O00321 1-342); conditions: protein: recombinant; tags: N-terminal GST; dsDNA, one strand shown
# T10 sequence: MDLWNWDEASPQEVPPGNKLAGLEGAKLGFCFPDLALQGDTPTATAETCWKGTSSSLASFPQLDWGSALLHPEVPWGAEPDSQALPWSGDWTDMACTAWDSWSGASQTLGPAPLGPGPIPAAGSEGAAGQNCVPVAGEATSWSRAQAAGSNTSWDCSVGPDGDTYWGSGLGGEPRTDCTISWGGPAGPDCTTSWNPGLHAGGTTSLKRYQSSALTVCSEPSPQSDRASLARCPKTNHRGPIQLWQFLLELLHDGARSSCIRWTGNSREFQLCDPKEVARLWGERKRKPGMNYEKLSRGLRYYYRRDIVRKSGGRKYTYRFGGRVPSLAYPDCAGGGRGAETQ
# Summary of the method: as §1
# ELF3 = target: T11, ELF3 (Homo sapiens, UniProt P78545 1-371); conditions: protein: recombinant; tags: N-terminal GST; dsDNA, one strand shown
# T11 sequence: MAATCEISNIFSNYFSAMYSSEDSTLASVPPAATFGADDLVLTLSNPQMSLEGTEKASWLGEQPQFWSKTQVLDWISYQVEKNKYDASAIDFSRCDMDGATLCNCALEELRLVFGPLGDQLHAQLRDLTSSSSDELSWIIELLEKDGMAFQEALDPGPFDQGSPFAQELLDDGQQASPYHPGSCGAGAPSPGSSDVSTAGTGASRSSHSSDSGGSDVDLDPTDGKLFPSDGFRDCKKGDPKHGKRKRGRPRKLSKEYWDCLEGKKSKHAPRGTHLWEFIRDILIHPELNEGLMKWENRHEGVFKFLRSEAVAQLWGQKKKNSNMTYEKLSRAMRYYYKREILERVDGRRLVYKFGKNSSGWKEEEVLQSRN
# Summary of the method: as §1
# CRX = CRX (Homo sapiens, UniProt O43186 1-299); conditions: protein: recombinant; tags: N-terminal GST; dsDNA, one strand shown
# Chain of CRX (O43186 whole entry): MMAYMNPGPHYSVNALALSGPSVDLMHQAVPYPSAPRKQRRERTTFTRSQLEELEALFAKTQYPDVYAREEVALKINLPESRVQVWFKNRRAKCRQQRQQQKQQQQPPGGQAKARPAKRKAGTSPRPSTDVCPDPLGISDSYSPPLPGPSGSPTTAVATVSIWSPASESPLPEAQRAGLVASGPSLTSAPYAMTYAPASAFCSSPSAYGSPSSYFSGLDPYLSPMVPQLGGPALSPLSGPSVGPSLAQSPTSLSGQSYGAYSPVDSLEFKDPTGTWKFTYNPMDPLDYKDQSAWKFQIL
# Summary of the method: as §1
# ETV1 = ETV1 (Homo sapiens, UniProt P50549 1-477); conditions: protein: recombinant; tags: N-terminal GST; dsDNA, one strand shown
# Chain of ETV1 (P50549 whole entry): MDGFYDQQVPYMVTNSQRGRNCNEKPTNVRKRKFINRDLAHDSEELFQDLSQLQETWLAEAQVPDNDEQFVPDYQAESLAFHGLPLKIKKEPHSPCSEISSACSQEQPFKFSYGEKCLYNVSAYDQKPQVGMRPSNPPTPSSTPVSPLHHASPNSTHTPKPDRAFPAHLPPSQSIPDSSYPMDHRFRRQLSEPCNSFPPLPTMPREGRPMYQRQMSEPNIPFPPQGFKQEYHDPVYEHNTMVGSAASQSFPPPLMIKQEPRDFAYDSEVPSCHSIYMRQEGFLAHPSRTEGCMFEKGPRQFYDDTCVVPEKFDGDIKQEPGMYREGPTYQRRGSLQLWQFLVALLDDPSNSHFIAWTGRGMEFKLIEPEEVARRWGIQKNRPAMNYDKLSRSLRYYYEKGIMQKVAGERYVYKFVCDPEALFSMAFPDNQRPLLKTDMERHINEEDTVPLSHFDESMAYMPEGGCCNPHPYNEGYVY
# Summary of the method: as §1
sequence,measurement,setting,value
ACTATT,binding signal,FLI1,"1.29 fold enrichment (6-mer frequency, TF over GST control)"
same,binding signal,ELK1,"1.17 fold enrichment (6-mer frequency, TF over GST control)"
same,binding signal,GABPA,"1.33 fold enrichment (6-mer frequency, TF over GST control)"
same,binding signal,ERG,"1.3 fold enrichment (6-mer frequency, TF over GST control)"
same,binding signal,ELF1,"1.27 fold enrichment (6-mer frequency, TF over GST control)"
same,binding signal,EHF,"1.3 fold enrichment (6-mer frequency, TF over GST control)"
same,binding signal,SPI1,"1.22 fold enrichment (6-mer frequency, TF over GST control)"
same,binding signal,SPIB,"1.26 fold enrichment (6-mer frequency, TF over GST control)"
same,binding signal,ELK3,"1.28 fold enrichment (6-mer frequency, TF over GST control)"
same,binding signal,FEV,"1.25 fold enrichment (6-mer frequency, TF over GST control)"
same,binding signal,ETV5,"1.22 fold enrichment (6-mer frequency, TF over GST control)"
same,binding signal,HSF1,"1.33 fold enrichment (6-mer frequency, TF over GST control)"
same,binding signal,SPIC,"1.44 fold enrichment (6-mer frequency, TF over GST control)"
same,binding signal,ELF4,"1.3 fold enrichment (6-mer frequency, TF over GST control)"
same,binding signal,ELK4,"1.35 fold enrichment (6-mer frequency, TF over GST control)"
same,binding signal,ETV2,"1.31 fold enrichment (6-mer frequency, TF over GST control)"
same,binding signal,ELF3,"1.32 fold enrichment (6-mer frequency, TF over GST control)"
same,binding signal,CRX,"1.28 fold enrichment (6-mer frequency, TF over GST control)"
same,binding signal,ETV1,"1.28 fold enrichment (6-mer frequency, TF over GST control)"
